# Screening results: PubChem, National Center for Advancing Translational Sciences (NCATS)
# ELG1 genotox: genotoxicity induction in ELG1-luciferase HEK293T cells | Potency, µM (doses to about 46 µM), for inactives: top-dose activity change, positive = activation, hits mostly activators | hit rate 1.3% among 330,000 | AID 504466 | HEK293T ELG1-luciferase reporter, luminescence, 16 h; further: % of control where 0% means no effect; nearly all actives have a fitted effect of over 60% in size
#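 HEK293T cells expressing luciferase-tagged ELG1 were exposed to compound or DMSO vehicle for 16 hr at 37 °C and 5% CO2. Luciferase activity was then measured with ONE-Glo after 30 min at room temperature.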
# NPC1 promoter act: activates the NPC1 promoter. hit rate 2.4% among 320,000. Huh7 NPC1 promoter luciferase reporter, 24 h. Potency, µM (doses to about 9.22 µM), for the others: at the highest dose activation, usual class: activators. AID 485313; further: % of control where 0% means no effect; nearly all actives have a fitted effect of over 60% in size
#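 Quantitative HTS used a cell-based reporter: Huh7 cells stably bearing the NPC1 promoter upstream of luciferase were treated with compounds for 24 h, and promoter activation was read as luminescence.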
# Rab9 prom act: activators of Rab9 promoter; Huh7 Rab9 promoter-luciferase reporter, luminescence, 24 h; Potency, µM (doses to about 9.22 µM), without a hit: top-dose activation, negative = inhibition, actives largely listed as activators; hit rate 2.8% among 320,000; AID 485297; further: % of control where 0% means no effect; nearly all actives have a fitted effect of over 60% in size
#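 Luminescence from Amplite-detected luciferase (10 minutes, ambient) reports Rab9 promoter activation. Before that, stable Rab9-luciferase Huh7 cells (1500/well, reduced-serum OP-MEM I plus 10% FBS) were exposed to compound for 24 hours at 37C.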
# SMN2 splice up: enhancers of SMN2 splice variant expression; HEK293 SMN2-luciferase splicing reporter, luminescence, 30-36 h; Potency, µM (highest dose often 46.1 µM), for the others: at the top dose activity change, positive = activation, most hits filed as activators; hit rate 2.8% among 210,000; AID 1458; further: % of control where 0% means no effect; nearly all actives have a fitted effect of over 55% in size
#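 HEK293 cells carry an SMN2 minigene-luciferase reporter in which exon 7 inclusion puts luciferase in frame. Cells were seeded at 2000 cells/well, attached for 10-12 hours, then exposed to compounds for 30-36 hours at 37C before ONE-Glo luminescence.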
# ELG1 DNA repair: ELG1-dependent DNA repair inhibition; HEK293T ELG1-luciferase reporter, luminescence, 16 h; DNA damage induced by 5-fluorouridine; Potency, µM (top dose mostly 46.1 µM), for the others: top-dose activity change, negative = inhibition, actives largely listed as inhibitors; hit rate 2.3% among 330,000; further: on the % scale 0 is the no-effect control and ±100 the full control effect; nearly all actives have a fitted effect of over 55% in size
#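 Quantitative HTS, concentration-response format. 2,000 cells/well co-treated with 5-fluorouridine and compound, 16 hr in 5% CO2 at 37 °C; ONE-Glo luminescence read after 30 min.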
# FLuc counter: firefly luciferase modulation, counter-screen for miR-21 project | hit rate 6.9% among 360,000 | Potency, µM (series often up to 57.5 µM), without a hit: at the top dose activity change, negative = inhibition, actives largely listed as inhibitors | purified FLuc, Km substrates, luminescence inhibition;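 further: plate controls were vehicle for no effect and reference inhibitor for full effect; nearly all actives have a fitted effect of over 55% in size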
# Target sequence (P08659 whole entry, looked up): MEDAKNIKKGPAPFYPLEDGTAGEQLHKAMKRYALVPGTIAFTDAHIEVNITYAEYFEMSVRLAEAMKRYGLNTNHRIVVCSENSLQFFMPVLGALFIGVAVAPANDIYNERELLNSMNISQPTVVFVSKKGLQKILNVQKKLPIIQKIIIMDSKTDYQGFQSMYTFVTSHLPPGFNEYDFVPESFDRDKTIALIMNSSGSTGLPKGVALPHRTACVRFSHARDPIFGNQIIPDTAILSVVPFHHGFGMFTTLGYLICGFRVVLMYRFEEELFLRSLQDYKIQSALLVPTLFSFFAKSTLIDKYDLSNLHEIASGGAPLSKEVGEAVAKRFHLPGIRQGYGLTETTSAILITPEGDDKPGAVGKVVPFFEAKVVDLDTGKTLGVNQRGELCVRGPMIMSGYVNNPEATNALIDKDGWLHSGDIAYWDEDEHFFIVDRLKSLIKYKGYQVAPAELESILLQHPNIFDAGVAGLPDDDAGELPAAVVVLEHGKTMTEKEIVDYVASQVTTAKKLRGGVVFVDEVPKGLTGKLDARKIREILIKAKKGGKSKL
#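 Biochemical qHTS of compounds, final roughly 60 µM downward over six points, against 10 nM purified firefly luciferase using Km concentrations of substrates (10 uM D-luciferin, 10 uM ATP) in Tris acetate pH 7.5 buffer; luminescence output.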
# An asterisk follows results filed as active; ? = inconclusive; · = not tested or not shown; [ ] = another dose, or the depositor's remark. This is a sample that favours compounds with a hit; in the whole collection about 9.2% have one here. The call rests on the fitted dose curve; in most records, active means well fitted curve in the direction sought with a large enough effect; inconclusive means small, poorly fitted or top-dose-only effect, or another doubt; inactive means no such curve, though single readings can be large; an effect the other way counts as inactive or inconclusive. Potency means the concentration at half of the fitted maximal effect.
SMILES,ELG1 genotox,NPC1 promoter act,Rab9 prom act,SMN2 splice up,ELG1 DNA repair,FLuc counter
Cc1cc(NC(=O)c2cc(-c3cccc(Cl)c3)on2)no1,6%,0%,0%,-11%,3%,-2%
CC1(C)Cc2c(cnn2-c2cccc(F)c2)C(NC(=O)CCc2cnccn2)C1 (stereo not given),1%[9.26 µM],2%,12%,·,14%,-20%
COc1ccc(-c2cc(C(F)(F)F)nc(-n3cc(Cl)cn3)n2)cc1,-12%,-8%,-2%,-44%,23µM*,0%
CCCCOC(=O)c1ccc(NC(=O)c2nn(C)cc2Br)cc1,21%,7%,5%,9%,3%,21µM*
Cn1ccc(C(=O)N/N=C/c2ccncc2)n1,3%,-5%,-3%,·,14%,-3%
Cc1ccc(C(=O)COC(=O)C2CCC2)cc1,2%,0%,-3%,·,0%,0.38µM*
COc1ccc(Cl)cc1NC(=O)c1ccco1,-1%,16%,9%,21%,5%,3%
COc1cc(C2C(C#N)=C(N)Oc3c2c(-c2ccccc2)nn3-c2ccccc2)cc(OC)c1OC (stereo not given),2%,-7%,-11%,14%,16%,0%
Cn1nc(-c2ccccc2F)c2cc(C(=O)Nc3ccc4c(c3)OCCO4)sc21,11%,-3%,10%,29%,?,9.5µM*
CN(Cc1cn(Cc2ccccc2)nc1-c1ccc2c(c1)OCO2)Cc1nccn1C,-2%,-5%,-4%,·,-10%,-1%
C=CC(n1cncn1)C(O)(c1ccccc1)c1ccccc1 (stereo not given),8%,-2%,7%,·,4%,-1%
C=CCc1ccc(OCc2ccc(C(=O)OC)o2)c(OC)c1,10µM*,?,0.5µM*,?,?,7.6µM*
CC(C)c1ccc(Nc2c(-c3ccco3)nc3ccccn23)cc1,·,·,·,?,·,24µM*
COc1ccc(-c2cc(CS(=O)(=O)c3ccccc3)on2)cc1,?,3.2µM*,3.2µM*,18µM*,?,11µM*
CCc1ccc(OCC2c3cc(OC)c(OC)cc3CCN2C(=S)NCCOC)cc1 (stereo not given),0%,0%,-1%,17%,23µM*,-1%
Cc1nc(S/C(=C/c2ccc(-c3ccc(Cl)cc3)o2)C(=O)O)n[nH]1,6%,13%,-1%,-36%,0%,8.5µM*
O=c1c2ccccc2nc(/C=C/c2ccc([N+](=O)[O-])o2)n1CCCO,?,-38%,-43%,-93%,15µM*,1%
Cc1nc2oc3ccc(F)cc3c(=O)c2cc1C(=O)O,6%,-1%,-7%,·,?,?
CCSc1nnc(-c2c[nH]c3ccccc23)o1,?,3.2µM*,4µM*,·,?,19µM*
Cc1ccc(C(=O)NCC(=O)OCC(=O)NCCNC(=O)COC(=O)CNC(=O)c2ccc(C)cc2)cc1,3%,-5%,0%,·,0%,8%
Cc1ccc(SCc2cn3cccnc3n2)cc1,?,?,27%,21%,?,?
CCc1ccc(CNC(=O)c2ccc3c(c2)nc2n3CCOC2)cc1,·,·,·,·,·,-11%
COc1cccc(/C=C2\SC(=S)N(CCC(=O)NC3C=CS(=O)(=O)C3)C2=O)c1 (stereo not given),16%,21%,2%,·,4.6µM*,4.8µM*
Cc1cccc(C(=O)NNC(=O)C23CC4CC(CC(C4)C2)C3)c1O,23%,-4%,14%,·,-12%,15µM*
COc1ccccc1N(C)S(=O)(=O)c1ccc(C(=O)NCCc2ccc(F)cc2)cc1,-30%,-1%,4%,·,?,1%
SMILES,ELG1 genotox,NPC1 promoter act,Rab9 prom act,SMN2 splice up,ELG1 DNA repair,FLuc counter
COc1ccccc1NC(=O)C1CCN(c2ncnc3c2nc2n3CCCCC2)CC1,0%[9.26 µM],-1%,0%,·,9.2µM*,-12%
COc1ccccc1C(=O)O/N=C(\N)c1ccc(Cl)cc1,?,?,28%,?,?,21µM*
O=C1N=C(N2CCCCC2)S/C1=C/C1=Cc2ccccc2OC1,?,12%,20%,9%,?,2.4µM*
CCOc1ccc(Cc2n[nH]c(=S)n2N)cc1,-2%,1%,2%,?,-14%,7%
N/C(=N\OC(=O)c1cccc2ccccc12)c1ccc(Br)cc1,-12%,15%,13%,?,?,?
O=C(Nc1cccc(O)c1)c1cc(-c2ccccc2Cl)on1,?,?,19%,·,?,0.38µM*
COc1ccc(C(=O)NC23CC4CC(CC(C4)C2)C3)cc1,4%,2%,18%,·,?,7.6µM*
Cc1ccc(C)c(S(=O)(=O)N2CCN(c3nc(-c4cccnc4)nc4ccccc34)CC2)c1,-6%,2%,-4%,·,18µM*,·
O=C(/C=C/c1cccc([N+](=O)[O-])c1)N1CCOCC1,2%,5%,-5%,4%,19%,0%
Cc1ccc(C)c(OC(=O)CN2C(=O)c3ccccc3C2=O)c1,-3%,-2%,-2%,·,13%,1%
CC(=O)NC(=O)c1ccc(-c2ccc(Cl)cc2)o1,10%,-2%,19%,·,?,5.4µM*
CSc1ccc(CSCC(=O)N2CCN(S(=O)(=O)c3ccc(C)cc3C)CC2)cc1,-5%,1%,-12%,·,10µM*,6%
CN(C)C1=NCCN1CC1CCCCCC1,-1%,2%,-7%,·,-4%,1%
COc1ccc(Nc2cc(NCCCO)c([N+](=O)[O-])c3nonc23)cc1,6%,-2%,1%,·,0%,0%
CN(C)c1ccc(C(=O)c2ccc(N(C)C)c3ccccc23)cc1,?,-7%,-19%,?,?,15µM*
Cc1ccc(OCCn2cc(C(=O)C3CCCCC3)c3ccccc32)cc1,·,·,·,?,·,-3%
CNC(=O)/C(C#N)=C\c1ccc(CNS(=O)(=O)c2ccccc2)o1,0%,0%,6%,0%,-6%,0%
COc1ccc(-c2cc3c(=O)n(CC(=O)NCc4ccc(C)cc4)ncn3n2)cc1,?,3%,16%,·,?,-17%
Cc1csc(NC(=O)c2cccs2)n1,?,?,?,11µM*,?,?
CCCCOc1ccc(NC(=O)c2cc(F)c(F)cc2Cl)cc1,1%,0%,19%,-10%,?,0%
Cc1ccc(NC(=O)Nc2ccc(Cl)cc2)c(Br)c1,?,22%,?,?,?,-21%
O=C(Nc1cccc(NC(=S)NC(=O)c2cccs2)c1)c1ccccc1,9%,2%,-2%,26%,30%,-11%
COc1ccc(NC(=O)COC(=O)c2cc(Cl)ccc2O)cc1S(=O)(=O)N1CCCCC1,1%,-8%,-2%,·,?,-1%
